# This is a sample that favours compounds with a hit; in the whole collection about 2.4% have one here.
# D2 PAM-1: positive allosteric modulators of human D2 dopamine receptor; P14416; DiscoveRx D2 beta-arrestin cells, luminescence, 90 min; 100% = 57 uM dopamine signal; potentiation, % (no concentration beside the values); actives 0.23% (n = 360,000); in the data active means potentiation above about 50%; inconclusive means mostly about 30% to 49%
# Target sequence (P14416 whole entry, looked up): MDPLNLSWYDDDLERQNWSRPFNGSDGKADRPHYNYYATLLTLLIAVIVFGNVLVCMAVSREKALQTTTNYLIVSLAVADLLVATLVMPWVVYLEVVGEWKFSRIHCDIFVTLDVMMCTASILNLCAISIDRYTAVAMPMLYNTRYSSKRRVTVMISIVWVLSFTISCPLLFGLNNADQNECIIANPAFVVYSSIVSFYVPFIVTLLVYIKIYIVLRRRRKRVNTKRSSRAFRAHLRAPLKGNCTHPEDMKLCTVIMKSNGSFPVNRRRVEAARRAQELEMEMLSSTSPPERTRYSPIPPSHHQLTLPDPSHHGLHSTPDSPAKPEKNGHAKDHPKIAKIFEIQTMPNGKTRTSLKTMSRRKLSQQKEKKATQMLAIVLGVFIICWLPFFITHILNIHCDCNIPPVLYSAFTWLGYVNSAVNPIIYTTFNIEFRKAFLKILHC
#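 PathHunter D2 cells, attached overnight at 37 deg C, received compound in DMSO plus dopamine at EC20 (50 nM final) for 90 min at 37 deg C. Beta-arrestin recruitment was read as luminescence after 1 h with detection reagent at ambient temperature.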
# D2 antag: antagonizes the human D2 dopamine receptor; P14416; HEK293 TREx D2 cells, calcium flux, dopamine EC80; inhibition, % at 10 µM; actives 2% (n = 340,000); AID 485344; in the data active means inhibition above about 30%; inactive means below that, where a call was filed
#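 Measurement of antagonist activity uses fluorescent calcium dye in inducible HEK293 T-REx D2 cells: 10 s baseline, compound addition with 180 s read, EC80 dopamine addition with a further 180 s read.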
# D2 PAM-2: D2 dopamine receptor (human) potentiation; P14416; HEK293 T-REx D2, calcium flux, EC20 dopamine potentiation; potentiation, % at 10 µM; actives 0.34% (n = 340,000);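 active means potentiation over 3 SD above the plate norm, cut at about 30% in these data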
#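 Potentiation of an EC20 dopamine calcium response is measured in a force-coupled, tetracycline-inducible Hek293 Trex D2 line. Compound-only kinetic reads over 180 s flag agonists before dopamine addition.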
# D2 ag-1: activates the human D2 dopamine receptor; AID 624465; actives 0.084% (n = 360,000); P14416; activation, % (test concentration not listed); DiscoveRx PathHunter D2 beta-arrestin, luminescence, 90 min; 100% = 57 uM dopamine signal; in the data active means activation above about 40%; inconclusive means between about 15% and that limit
#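 DiscoveRx PathHunter D2 beta-arrestin cells (2,100/well) attached overnight, then compound-stimulated 90 min at 37 C in HBSS/10 mM HEPES/0.1% Tween-20 buffer; beta-galactosidase complementation read by luminescence after 1 h at ambient temperature. Dopamine 57 uM final (EC100) as control.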
# D2 ag-2: D2 dopamine receptor (human) agonism; AID 485358; HEK293 T-REx D2 cells, calcium flux agonist mode; activation, % at 2 µM; actives 0.53% (n = 340,000); P14416;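 active means activation over 3 SD above normal in the single-dose calcium agonist read, cut at about 30% in these data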
#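 Agonism scored from kinetic calcium signal (1 read/sec, 180 s) following compound pin transfer, after a 10 s baseline. Cells: HEK293 Trex line expressing inducible D2 receptor coupled to calcium, dye-loaded after overnight culture at 30 C.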
# Hits are given with their value; 0 = inactive; ? = inconclusive; - = not tested or not shown; ! = not confirmed by another sample.
SMILES,D2 PAM-1,D2 antag,D2 PAM-2,D2 ag-1,D2 ag-2
COc1cccc(-c2nc(CSCC(=O)NCCc3ccc(Cl)cc3)c(C)o2)c1,-,-,0,-,0
Cc1ccc(S(=O)(=O)C2(C(=O)NC3CCCC3)CC2)cc1,0,0,35.1,0,0
CN(C)S(=O)(=O)c1cc(NC(=O)CNCc2ccc(F)cc2)ccc1Cl,0,44,0,0,0
CC1CN(C(=O)CCC(=O)NCc2ccc(F)cc2)c2ccccc2S1 (stereo not given),0,0,0,0,0
CCOC(=O)/C(=C/c1ccc(N2CCC(c3ccccc3)=N2)cc1)C(C)=O,0,0,0,0,37
O=c1c2cc(NC(=S)NCc3cccnc3)ccc2nc2n1CCCCC2,0,0,0,0,0
CSc1ccccc1NC(=O)c1ccc(CN2CCOCC2)cc1,0,0,0,0,0
CN1CCN(C(c2ccccn2)c2cc(Cl)c3cccnc3c2O)CC1 (stereo not given),0,0,0,0,0
COc1ccccc1C1CCN(Cc2ccccc2Cl)CC1,0,92,0,0,0
Cn1cc(-c2cc3n(n2)CCC(=O)N3CCCC(=O)Nc2ccccc2F)c2ccccc21,-,-,0,-,0
COc1ccc(NC(=O)c2ccc3c(c2)C(=O)N(CC2CCCO2)C3=O)c(OC)c1 (stereo not given),0,0,37,0,0
CCc1nnc(NC(=O)COc2ccc(N(C)S(=O)(=O)c3ccc(C)cc3)cc2)s1,0,39.9,0,0,0
CC1(C)CC(=O)c2sc(NS(=O)(=O)c3ccc([N+](=O)[O-])cc3)nc2C1,54,0,0,0,0
Oc1cccc(Nc2cc(-c3ccccc3)ncn2)c1,-,-,-,-,0
Cc1ccc(S(=O)(=O)N(C)c2ccc(C(=O)Nc3cccnc3)cc2)cc1,0,35,0,0,0
O=C(O)/C(=C\c1cccs1)Sc1nnc(-c2ccc(F)cc2)o1,0,35,0,0,0
N/C(=N\OC(=O)c1ccccc1Cl)c1cccnc1,96,0,0,0,0
O=C(O)/C=C/C(=O)NCc1ccccc1,0,0,0,0,0
O=C(Cn1c2ccc(F)cc2c2nc3n(c(=O)c21)CCS3)Nc1ccc(Cl)cc1F,0,0,0,0,0
Cc1ccc(NC(=O)NCCN2CCCCC2)cc1Cl,0,0,0,0,0
Cc1cccc(C(=O)OCC(=O)NN2C(=O)NC3(CCC(C)CC3)C2=O)c1O (stereo not given),0,30.6,0,0,0
Cc1cccc(N2C(=O)CSC23C(=O)N(CC(=O)NCc2ccccc2Cl)c2ccccc23)c1 (stereo not given),-,-,0,-,0
CC(=O)Oc1ccc(N2C(=O)CCC2=O)cc1,0,0,0,0,0
Brc1cccc(OCCCN2CCCCCC2)c1,0,0,0,0,0
c1csc(-c2nnc(NC3CCCCC3)c3ccccc23)c1,0,43,0,0,0
SMILES,D2 PAM-1,D2 antag,D2 PAM-2,D2 ag-1,D2 ag-2
COc1cc(/C=N/Nc2nc(C)cc(C)n2)ccc1OC(=O)c1ccco1,0,0,0,0,0
COc1cccc(N2CCN(C(=O)C3CCCN(S(=O)(=O)c4ccc(Br)s4)C3)CC2)c1 (stereo not given),-,-,0,-,0
CCCOc1ccc(C(=O)NC2CCSc3ccccc32)cc1 (stereo not given),0,36,0,0,0
O=C(Nc1cccc(F)c1)c1ccc2c(c1)OCO2,0,31,-,0,0
COCC(=O)N1CCN(c2cccc(C(F)(F)F)c2)CC1,0,43.9,0,0,0
CCc1cccc(N=c2c([N+](=O)[O-])nn(-c3ccc(Cl)cc3)n2O)c1,87,0,0,0,0
COc1cc(/C=C(\NC(=O)c2ccccc2)C(=O)Nc2nccs2)ccc1OC(C)=O,0,0,0,0,0
Cc1ccc(S(=O)(=O)c2nnn3c2nc(NC2CCN(Cc4ccccc4)CC2)c2ccccc23)cc1C,0,0,37,0,0
O=C(Nc1nncs1)c1ccc(Br)c(S(=O)(=O)N2CCCC2)c1,0,56,0,0,0
CN(C)CCCNC(=O)C[C@H]1C[C@H](C(=O)N2CCCCC2)[C@@]2(C)c3[nH]c4cc(CCC(=O)N(C)C)ccc4c3CCN2C1=O,0,-,-,0,-
CCN(CC(=O)Nc1c(F)cccc1F)C(=O)C1COc2ccccc2O1 (stereo not given),0,36,0,0,0
C=C1C(=O)C=C[C@]2(C)C[C@@H]3OC(=O)[C@](C)(O)[C@H]3C[C@@H]12,0,37,0,0,0
Cc1cc(C)c(NC(=O)C(C)N2CCCCCC2)c(C)c1 (stereo not given),0,0,0,0,0
CCOC(=O)C1CCN(C/C=C/c2ccccc2OC)CC1,0,0,0,0,0
CCN(CC)S(=O)(=O)c1ccc(C(=O)NC(=S)N2CCN(c3ccccc3O)CC2)cc1,0,-,-,0,-
COc1cc(F)ccc1-c1cc(C(=O)Nc2ccc(NC(C)=O)cc2)[nH]n1,0,-,-,0,-
CCOC(=O)c1c(C)n(-c2ccc(C)cc2)c2c(C(C(C)=O)C(=O)O)c(Br)c(O)c(O)c12 (stereo not given),70,0,0,?,0
O=C1c2ccccc2C(O)N1Cc1cccs1 (stereo not given),0,47,0,0,0
Cn1c(=NC(=O)COc2ccccc2)sc2ccccc21,0,-,-,0,-
COc1ccc(Br)cc1S(=O)(=O)n1c([N+](=O)[O-])cnc1C,0,34,0,0,0
COc1ccc(/C=C/c2onc(C)c2S(=O)(=O)N2CCC(C(=O)N3CCC(C)CC3)CC2)cc1,0,0,0,0,0
CCN(c1ccccc1)S(=O)(=O)c1ccc(Cl)c(C(=O)NCC2CCCO2)c1 (stereo not given),0,0,31,0,0
CC(C)(C)n1nc2c(c1NC(=O)c1ccc(C(F)(F)F)cc1)CS(=O)(=O)C2,0,0,0,0,0
O=C(CC1NCCc2ccccc21)Nc1ccc(Cl)cc1 (stereo not given),0,43.8,0,0,0
CC(Oc1coc(CN2CCN(C(=O)c3ccco3)CC2)cc1=O)c1ccccc1 (stereo not given),0,0,0,0,31
SMILES,D2 PAM-1,D2 antag,D2 PAM-2,D2 ag-1,D2 ag-2
CCC(C(=O)OCC(=O)Nc1c(C)nn(-c2ccccc2)c1C)c1ccccc1 (stereo not given),0,0,0,0,0
CC1CCCC(C)N1CCCNC(=O)c1ccc2nc(N3CCOCC3)sc2c1 (stereo not given),0,-,0,0,-
CC(=O)N1CCc2c(sc3c2c(=O)n(-c2ccc(C)cc2)c(=O)n3Cc2ccccc2C)C1,-,-,0,-,0
CCOC(=O)c1ccc(S(=O)(=O)NNC(=O)c2cccc(N(C)C)c2)cc1,?,0,0,0,0
CC(C)COC(=O)n1c(SCC(=O)N(C)C)nc2ccccc21,0,31,0,0,0
CCC1(NC(C)=O)CC2CC1CC2NC(C)=O (stereo not given),0,38,0,0,0
Brc1ccc(-c2cn3c(n2)SCC3)cc1,0,33,0,0,0
Cc1ccc(S(=O)(=O)N2CCN(C(=O)c3cc(-c4ccc(Br)cc4)n[nH]3)CC2)c(C)c1,-,-,-,-,0
CCOC(=O)c1cc(-c2ccc(F)cc2)n(CC(=O)NC2CCCCC2)c1C,-,-,0,-,-
O=C(CCNS(=O)(=O)c1cccs1)NC1CCN(Cc2ccccc2)CC1,0,41.3,0,0,0

# Screening results (PubChem)
